Among the data in PubChem BioAssay AID488848 (Broad Institute, 2010) are outcome values, retold here.

Molecules are shown by their SMILES. Results with a measured potency or affinity are listed apart. Activity calls are given as the source filed them.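 Rule for the calls: active = compounds lowering caspase signal with half-maximal concentration at most ten times their top tested dose; inconclusive = flat curve with 30 to 70% inhibition, or poor fit; inactive = the rest.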

The experiment in a line: caspase-3/7 inhibition in cytokine-treated INS-1E, dose response, beta-cell apoptosis inhibitor project, cell-based, caspase luminescence, dry powder (AID 488848). The conditions noted are these: INS-1E cytokine-induced caspase-3/7 luminescence, 48 h; series mostly up to 19.5 µM.
In the case of `C[C@@H]1CN([C@@H](C)CO)C(=O)c2cccc(NC(=O)Nc3cccc4ccccc34)c2O[C@H]1CN(C)S(=O)(=O)c1ccc(Oc2ccccc2)cc1`, the compound was called inactive.

In the case of `COc1ccc(S(=O)(=O)N(C)C[C@@H]2Oc3ccc(NC(=O)Nc4cccc5ccccc45)cc3C(=O)N([C@@H](C)CO)C[C@H]2C)cc1`, the compound was called inactive.

For the compound `COc1ccc(S(=O)(=O)N(C)C[C@@H]2Oc3c(NC(=O)Nc4cccc5ccccc45)cccc3C(=O)N([C@@H](C)CO)C[C@H]2C)cc1Cl`, the outcome was inactive.

As for `C[C@@H]1CN([C@@H](C)CO)C(=O)c2cccc(NC(=O)Nc3ccc(F)cc3)c2O[C@H]1CN(C)S(=O)(=O)c1ccc(Cl)cc1`, the compound was called inactive.

For the compound `COc1ccc(S(=O)(=O)N(C)C[C@@H]2Oc3c(NC(=O)NC4CCCc5ccccc54)cccc3C(=O)N([C@@H](C)CO)C[C@H]2C)cc1` (stereo not given in full), the compound was called inactive.

As to `C[C@@H]1CN([C@@H](C)CO)C(=O)c2cccc(NC(=O)Nc3cccc4ccccc34)c2O[C@H]1CN(C)S(=O)(=O)c1ccc(F)cc1`, the compound was called inactive.

In the case of `C[C@@H]1CN([C@@H](C)CO)C(=O)c2cccc(NC(=O)Nc3cccc4ccccc34)c2O[C@H]1CN(C)S(=O)(=O)c1ccc(Cl)cc1`, the result was inactive.

As for `COc1ccc(S(=O)(=O)N(C)C[C@@H]2Oc3c(NC(=O)Nc4cccc5ccccc45)cccc3C(=O)N([C@@H](C)CO)C[C@H]2C)c(OC)c1`, the call was inactive.

As for `COc1ccc(S(=O)(=O)N(C)C[C@@H]2Oc3c(NC(=O)Nc4cccc5c4CC(C)(C)O5)cccc3C(=O)N([C@@H](C)CO)C[C@H]2C)cc1`, the compound was classed as inactive.

On to `COc1ccc(S(=O)(=O)N(C)C[C@@H]2Oc3c(NC(=O)Nc4ccc5c(c4)OCCO5)cccc3C(=O)N([C@@H](C)CO)C[C@H]2C)cc1`, for which the compound was classed as inactive.

With `C[C@@H]1CN([C@@H](C)CO)C(=O)c2cccc(NC(=O)Nc3cccc4ccccc34)c2O[C@H]1CN(C)S(=O)(=O)c1ccccc1F`, the compound was called inactive.

Regarding `COc1ccc(S(=O)(=O)N(C)C[C@@H]2Oc3c(NC(=O)Nc4cc(F)cc5c4OCOC5)cccc3C(=O)N([C@@H](C)CO)C[C@H]2C)cc1`, the result was inactive.

In the case of `COc1ccc(S(=O)(=O)N(C)C[C@@H]2Oc3c(NC(=O)Nc4cc(F)ccc4F)cccc3C(=O)N([C@@H](C)CO)C[C@H]2C)cc1`, the compound was called inactive.

Turning to `C[C@@H]1CN([C@@H](C)CO)C(=O)c2cccc(NC(=O)Nc3cccc4ccccc34)c2O[C@H]1CN(C)S(=O)(=O)c1ccc(-c2ccccc2)cc1`, the outcome was inactive.

In the case of `COc1ccccc1S(=O)(=O)N(C)C[C@@H]1Oc2c(NC(=O)Nc3cccc4ccccc34)cccc2C(=O)N([C@@H](C)CO)C[C@H]1C`, the compound was called inactive.

Take `COc1ccc(S(=O)(=O)N(C)C[C@@H]2Oc3c(NC(=O)Nc4cccc5ccccc45)cccc3C(=O)N([C@@H](C)CO)C[C@H]2C)cc1F`: the call was inactive.

On to `COc1ccc(S(=O)(=O)N(C)C[C@@H]2Oc3c(NC(=O)Nc4ccc5occc5c4)cccc3C(=O)N([C@@H](C)CO)C[C@H]2C)cc1`, for which the compound was called inactive.

For the compound `COc1ccc(S(=O)(=O)N(C)C[C@@H]2Oc3c(NC(=O)Nc4cccc5c4NSN5)cccc3C(=O)N([C@@H](C)CO)C[C@H]2C)cc1`, the result was inactive.

`COc1ccc(S(=O)(=O)N(C)C[C@@H]2Oc3c(NC(=O)Nc4cccc(C(F)(F)F)c4)cccc3C(=O)N([C@@H](C)CO)C[C@H]2C)cc1`: the call was inactive.

In the case of `COc1ccc(S(=O)(=O)N(C)C[C@@H]2Oc3c(NC(=O)Nc4ccccc4-c4ccccc4)cccc3C(=O)N([C@@H](C)CO)C[C@H]2C)cc1`, the call was inactive.

For the compound `Cc1ccc(S(=O)(=O)N(C)C[C@@H]2Oc3c(NC(=O)Nc4ccc(F)cc4)cccc3C(=O)N([C@H](C)CO)C[C@H]2C)cc1`, the outcome was inactive.

As for `COc1cccc(S(=O)(=O)N(C)C[C@@H]2Oc3c(NC(=O)Nc4cccc5ccccc45)cccc3C(=O)N([C@@H](C)CO)C[C@H]2C)c1`, the outcome was inactive.

Take `C[C@@H]1CN([C@@H](C)CO)C(=O)c2cccc(NC(=O)Nc3cccc4ccccc34)c2O[C@H]1CN(C)S(=O)(=O)c1cccc(F)c1`: the compound was called inactive.

As to `C[C@@H]1CN([C@@H](C)CO)C(=O)c2cccc(NC(=O)Nc3cccc4ccccc34)c2O[C@H]1CN(C)S(=O)(=O)Cc1ccc(F)cc1`, the compound was classed as inactive.

`C[C@@H]1CN([C@@H](C)CO)C(=O)c2cccc(NC(=O)Nc3cccc4ccccc34)c2O[C@H]1CN(C)S(=O)(=O)c1ccc2c(c1)CCC(=O)N2`: the compound was classed as inactive.
